Assay results as given in PubChem BioAssay (Tox21).
Inconclusive results are not listed. Where a call stands in place of a potency, no number is given. Values without a mark were called inactive. Calls of active or inactive are those of the source. Calls come from the whole dose curve; as a rule, active = well fitted cell-killing curve with a large enough effect in the repeat runs; inconclusive = weak or mixed curves, or effect the other way; inactive = flat fitted curve, though single readings scatter.

Experiments:
[1] = cAMP Responsive Elements (CRE) small molecule antagonists, cell-based qHTS assay: qHTS cell viability counter screen (AID 2060913); conditions: CRE-bla HEK293T viability, CellTiter-Glo luminescence, 5 h; series mostly up to 92.4 µM; note: nearly all actives have a fitted effect of over 40% in size
In short: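 HEK293T CRE-bla, 2,000 cells/well, 18 h preincubation; cpd in DMSO + NKH477 0.25 uM final, 3 h 37 C/5% CO2; LiveBLAzer 2 h RT, then CellTiter-Glo 30 min RT, luminescence.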

[2] = cAMP Responsive Elements (CRE) small molecule agonists, cell-based qHTS assay: qHTS cell viability counter screen (AID 2060914); conditions: CRE-bla HEK293T viability, CellTiter-Glo luminescence, 5 h; series mostly up to 92.4 µM;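 note: viability read after 3 h of compound exposure; nearly all actives have a fitted effect of over 50% in size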
In short: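 Cytotoxicity counter screen multiplexed with the CRE-bla reporter assay in HEK 293T cells: 3 h compound exposure at 37 °C, followed by CellTiter-Glo luminescence measured in the same wells.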
Potency is the fitted concentration of half-maximal effect.

SMILES | Potency [1] | Potency [2] | viability change, negative = cytotoxic [1] | activity change, negative = cytotoxicity [2]
CC1=C(CC(=O)O)c2cc(F)ccc2/C1=C\c1ccc(S(C)=O)cc1 (stereo not drawn) | inactive | inactive |  | 
C[C@@H]1C[C@H]2[C@@H]3CCC4=CC(=O)C=C[C@]4(C)[C@@]3(F)[C@@H](O)C[C@]2(C)[C@@]1(O)C(=O)COP(=O)(O)O | inactive | inactive |  | 
OC[C@H]1O[C@@H](OCCc2ccc(O)cc2)[C@H](O)[C@@H](O)[C@@H]1O | inactive | inactive |  | 
O=C(c1ccc(O)cc1O)c1ccc(O)cc1O | inactive | inactive |  | 
CN(C)C(=O)Nc1ccc(Cl)c(Cl)c1 | inactive | inactive |  | 
ClC/C=C/CCl | inactive | inactive |  | 
C/C=C(\C)C(C)=O | inactive | inactive |  | 
CCNC(=O)N1CCN(CCCC(c2ccc(F)cc2)c2ccc(F)cc2)CC1 | inactive | inactive |  | 
C=CC(=O)OCC(Br)CBr (stereo not drawn) | inactive | inactive |  | 
C=CC(C)(O)CC/C=C(\C)CCC=C(C)C (stereo not drawn) | inactive | inactive |  | 
CC(C)(Cc1c[nH]c2ccccc12)NCC(O)COc1ccccc1C#N (stereo not drawn) | inactive | inactive |  | 
CC(=O)c1ccc([N+](=O)[O-])cc1 | inactive | inactive |  | 
CCCCC(CC)C(=O)OC(C)C (stereo not drawn) | inactive | inactive |  | 
CCCCCC(C)=O | inactive | inactive |  | 
O=C(O)C(=O)Nc1cccc(-c2nn[nH]n2)c1 | inactive | inactive |  | 
CN1CCN(C2=Nc3cc(Cl)ccc3Nc3ccccc32)CC1 | inactive | inactive |  | 
CCCCC(CC)C(=O)O (stereo not drawn) | inactive | inactive |  | 
OCCOCCOCCOCCOCCO | inactive | inactive |  | 
CCCCCC(CO)CCC (stereo not drawn) | inactive | inactive |  | 
OC(CCCN1CCCCC1)(c1ccccc1)c1ccccc1 | inactive | inactive |  | 
CN1C(=O)CC(C)(c2ccccc2)C1=O (stereo not drawn) | inactive | inactive |  | 
CC(C)NCC(O)c1ccc2ccccc2c1 (stereo not drawn) | inactive | inactive |  | 
NC(=O)CCCCC1CCSS1 (stereo not drawn) | inactive | inactive |  | 
C[N+]1(C)[C@@H]2CC(OC(=O)[C@H](CO)c3ccccc3)C[C@H]1[C@@H]1O[C@@H]12 (stereo partly drawn) | inactive | inactive |  | 
C=C1C2CCC(C2)C1(C)C (stereo not drawn) | inactive | inactive |  | 
Cc1cscn1 | inactive | inactive |  | 
CC(Cl)C(Cl)Cl (stereo not drawn) | inactive | inactive |  | 

SMILES | Potency [1] | Potency [2] | viability change, negative = cytotoxic [1] | activity change, negative = cytotoxicity [2]
CCCCCCCCCCCCc1ccc(O)cc1 | 61.1 µM (active) | 61.1 µM (active) |  | 
CNNCc1ccc(C(=O)NC(C)C)cc1 | inactive | inactive |  | 
O=c1c2ccccc2nnn1CCl | inactive | inactive |  | 
O=C(Nc1ccccc1)c1ccccc1O | inactive | inactive |  | 
NC1=NCC2c3ccccc3Cc3ccccc3N12 (stereo not drawn) | inactive | inactive |  | 
COCc1c(C(C)C)nc(C(C)C)c(/C=C/[C@@H](O)C[C@@H](O)CC(=O)O)c1-c1ccc(F)cc1 | inactive | inactive |  | 
Nc1cc(-c2ccncc2)c[nH]c1=O | inactive | inactive |  | 
CN1CCN(Cc2cc(-c3ccc4[nH]c(=O)oc4c3)co2)[C@@H](c2ccc(F)cc2)C1 | inactive | inactive |  | 
C=CC(=O)OCCN(CC)CC | inactive | inactive |  | 
OC[C@@H](O)[C@@H](O)CO | inactive | inactive |  | 
COC(=O)CC(C(C)=O)C(=O)OC (stereo not drawn) | inactive | inactive |  | 
CCCCCCCC=O | inactive | inactive |  | 
Cc1[nH]c(=O)c(C#N)cc1-c1ccncc1 | inactive | inactive |  | 
CCCCC(CC)COCCO (stereo not drawn) | inactive | inactive |  | 
C=CC(=C)CC/C=C(\C)CCC=C(C)C |  |  | 13.3% [at 18.9 µM] | -3.29% [at 18.9 µM]
CC(=O)OCC1=C(C(=O)O)N2C(=O)[C@@H](NC(=O)CSc3ccncc3)[C@H]2SC1 | inactive | inactive |  | 
OCC(O)[C@@H](O)[C@H](O)[C@H](O)CO[C@H]1O[C@H](CO)[C@@H](O)[C@H](O)[C@H]1O (stereo partly drawn) | inactive | inactive |  | 
CCCCCCCCOS(=O)(=O)O | inactive | inactive |  | 
O=Nc1ccc(O)cc1 | inactive | inactive |  | 
CCCCCOC(=O)CCCC | inactive | inactive |  | 
O=C1O[C@H](CO)[C@@H](O)[C@H](O)[C@H]1O | inactive | inactive |  | 
O=C1CCCC(=O)O1 | inactive | inactive |  | 
CCCCCCCCCCCC(=O)OC[C@@H](O)[C@H]1OC[C@H](OCCO)[C@H]1OCCO | inactive | inactive |  | 
CCCCOCCOCCOCCCC | inactive | inactive |  | 
C=COC(=O)C(C)(CC)CCC(C)C (stereo not drawn) | inactive | inactive |  | 
C(/C=C/C=C/Nc1ccccc1)=Nc1ccccc1 | inactive | inactive |  | 
FC(F)(F)c1ccc(Cl)c(Cl)c1 | inactive | inactive |  | 
